Screening results: PubChem, several laboratories
Sampled rows, rich in hits. Any-hit rate of the full collection: about 4.2%.
tim10-1 inh – growth inhibitors of tim10-1 mutant yeast | S. cerevisiae tim10-1 ts strain growth, BacTiter-Glo, 24 h | inhibition, % at 20 µM | hit rate 2.2% among 330,000 | AID 463190;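 active = inhibition of at least 40%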;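 note: mutant grown at 25 °C; 0% = DMSO wells with yeast and 100% = wells holding no yeast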
NALP1 inh – NALP1 inhibition | inhibition, % at 10 µM | S. cerevisiae NALP1/ASC/caspase-1 growth, X-gal OD620, 72 h | AID 2071 | hit rate 0.61% among 280,000; in the data active = inhibition mostly above about 24%, no sharp cut-off; inactive = mostly below about 32%
PfHsp90 yeast 2 – reduces growth (ATP signal) of yeast expressing P. falciparum Hsp90; S. cerevisiae expressing PfHsp90, BacTiter-Glo ATP, 48 h; yeast lacking PDR1 and PDR3 efflux regulators; AID 504621; hit rate 0.32% among 310,000; inhibition, % at 9.4 µM;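 active = every replicate shows inhibition above about 80%, whatever the replicate mean, limit read from the data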;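 note: 0% = DMSO neutral controls and 100% = 20 µM radicicol positive controls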
tim23-1 inh – tim23-1 yeast growth inhibition; S. cerevisiae tim23-1 growth, BacTiter-Glo luminescence, 24 h; inhibition, % at 20 µM; hit rate 1.3% among 330,000;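 active = growth inhibition of the mutant yeast at or above 50%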;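 note: temperature-sensitive mutant grown at 25 °C; plate controls were DMSO-treated mutant yeast for no effect and medium wells lacking yeast for full effect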
TIM10 inh – inhibits growth of TIM10 yeast strain; S. cerevisiae TIM10 strain growth, BacTiter-Glo luminescence, 24 h; inhibition, % at 10 µM; hit rate 1.4% among 330,000; AID 463195;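 active = inhibition of 40% or more at the single tested concentration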;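 note: wild-type TIM10 isogenic control strain grown at permissive 25 °C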
NLRP3 yeast inh – inhibitors of NALP3 inflammasome in yeast; inhibition, % at 10 µM; Yeast reconstituted NLRP3/ASC/caspase-1, beta-gal luminescence, 24 h; hit rate 0.39% among 330,000;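 active = inhibition of 50% or more; inactive = inhibition below 50%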;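 note: plate controls were induced DMSO wells for no effect and uninduced yeast grown without galactose for full effect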
tim10-1 conf – confirmation of tim10-1 mutant yeast growth inhibitors; hit rate 56% among 7,400; shares compounds with tim10-1 inh; S. cerevisiae tim10-1 ts strain growth, BacTiter-Glo, 24 h; inhibition, % at 20 µM; AID 463213;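 active = inhibition of yeast growth at or above a set limit in either of two repeat tests at 20 µM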;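 note: tim10-1 mutant grown at permissive 25 °C to find synthetic lethal compounds; 0% = DMSO yeast wells and 100% = medium wells without yeast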
tim10 confirm – confirmation of TIM10 yeast growth inhibitors. shares compounds with TIM10 inh. inhibition, % at 10 µM. AID 463215. S. cerevisiae tim10 strain growth, BacTiter-Glo luminescence, 24 h. hit rate 63% among 4,600;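 active = inhibition of yeast growth at or above a set limit in either of two replicates at 10 µM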;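 note: this counterscreen used the strain with wild-type TIM10; 0% = yeast with DMSO and 100% = medium wells lacking yeast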
tim23-1 confirm – confirmation of tim23-1 mutant yeast growth inhibitors; hit rate 83% among 4,400; shares compounds with tim23-1 inh; inhibition, % at 20 µM; S. cerevisiae tim23-1 growth, BacTiter-Glo luminescence, 24 h; AID 463218;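 active = inhibition above about 39% in either of two replicate wells at 20 µM, limit read from the data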;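 note: temperature-sensitive tim23-1 mutant grown at 25 °C; 0% = DMSO wells with yeast and 100% = medium wells without yeast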
* marks the source's active call; other numbers are inactive results.

What do the screens show for `Cc1noc2ncnc(Sc3ccc(Cl)cc3)c12`?
tim10-1 inh: 51*; NALP1 inh: 26; tim23-1 inh: 58*; TIM10 inh: 31; NLRP3 yeast inh: 37; tim10-1 conf: 57*; tim23-1 confirm: 49*

How did CCN(c1ccccc1)S(=O)(=O)c1cccc(C(=O)OCC(=O)Nc2ccc(NC(C)=O)cc2)c1 do in these assays?
tim10-1 inh: 13; PfHsp90 yeast 2: 25; tim23-1 inh: 8; TIM10 inh: 2; NLRP3 yeast inh: 0

Results for O/N=C(\c1ccc(Cl)cc1)c1cc2ccccc2o1 ?
tim10-1 inh: 46*; NALP1 inh: 17; PfHsp90 yeast 2: -44; tim23-1 inh: 67*; TIM10 inh: 53*; NLRP3 yeast inh: 9; tim10-1 conf: 67*; tim10 confirm: 60*; tim23-1 confirm: 64*

How did Fc1c(CSC(=S)N2CCOCC2)cccc1CSC(=S)N1CCOCC1 do in these assays?
tim10-1 inh: 17; NALP1 inh: 8; PfHsp90 yeast 2: -1; tim23-1 inh: 15; TIM10 inh: 12; NLRP3 yeast inh: 18

What do the screens show for `Cc1ccccc1N1CCN(S(=O)(=O)c2ccc3oc(=O)ccc3c2)CC1`?
tim10-1 inh: 79*; NALP1 inh: -13; PfHsp90 yeast 2: -59; tim23-1 inh: 68*; TIM10 inh: 42*; NLRP3 yeast inh: 16; tim10-1 conf: 65*; tim10 confirm: 54*; tim23-1 confirm: 57*

Results for CC(=O)c1c(N2CCCCC2)nc(=S)n(-c2ccccc2)c1C ?
tim10-1 inh: 0; NALP1 inh: -12; PfHsp90 yeast 2: 2; tim23-1 inh: 15; TIM10 inh: -5; NLRP3 yeast inh: 5

How did Cc1ccc(CCNC(=O)Cn2ncc3c([nH]c4ccccc43)c2=O)cc1 do in these assays?
tim10-1 inh: 10; NALP1 inh: 12; PfHsp90 yeast 2: 5; tim23-1 inh: 21; TIM10 inh: -2; NLRP3 yeast inh: -10

How did Cc1ccc(Nc2ccc([N+](=O)[O-])nc2[N+](=O)[O-])cc1 do in these assays?
tim10-1 inh: 42*; NALP1 inh: 40; PfHsp90 yeast 2: 1; tim23-1 inh: 53*; TIM10 inh: 42*; NLRP3 yeast inh: 18; tim10-1 conf: 27; tim10 confirm: 25; tim23-1 confirm: 43*

How did O=C(NNC(=O)c1ccccc1F)c1cccc(-n2cccc2)c1 do in these assays?
tim10-1 inh: -13; PfHsp90 yeast 2: -12; tim23-1 inh: 7; TIM10 inh: -6; NLRP3 yeast inh: 17

Results for O=C(CCNC(=O)c1ccc([N+](=O)[O-])cc1)NNC(=O)c1ccccc1F ?
tim10-1 inh: 2; PfHsp90 yeast 2: 4; tim23-1 inh: -9; TIM10 inh: -1; NLRP3 yeast inh: 26

Results for CC1=NOC(=O)/C1=C\c1ccc(-c2cc(Cl)ccc2Cl)o1 ?
tim10-1 inh: 51*; NALP1 inh: 3; PfHsp90 yeast 2: 2; tim23-1 inh: 79*; TIM10 inh: 14; NLRP3 yeast inh: 1; tim10-1 conf: 14; tim23-1 confirm: 68*

Results for CCOc1ccc(N(CC(=O)NC2CCCCC2)C(=O)CNC(=O)c2cccs2)cc1 ?
tim10-1 inh: -1; NALP1 inh: -2; PfHsp90 yeast 2: -4; tim23-1 inh: 2; TIM10 inh: 8; NLRP3 yeast inh: 2

What do the screens show for `CN(C)S(=O)(=O)c1cccc(NC(=S)Nc2cc(Cl)cc(Cl)c2)c1`?
tim10-1 inh: 58*; NALP1 inh: 16; PfHsp90 yeast 2: 25; tim23-1 inh: 52*; TIM10 inh: 60*; NLRP3 yeast inh: 15; tim10-1 conf: 36*; tim10 confirm: 23; tim23-1 confirm: 44*

Results for CC(Oc1cccc(Br)c1)C(=O)NNC(=O)CCNC(=O)c1ccccc1Cl (stereo not given) ?
tim10-1 inh: 1; PfHsp90 yeast 2: 20; tim23-1 inh: 10; TIM10 inh: 6; NLRP3 yeast inh: 5

What do the screens show for `O=C(c1cccs1)c1no[n+]([O-])c1C(=O)c1cccs1`?
tim10-1 inh: 72*; NALP1 inh: 27; PfHsp90 yeast 2: 105*; tim23-1 inh: 81*; TIM10 inh: -6; NLRP3 yeast inh: 24; tim10-1 conf: 87*; tim23-1 confirm: 97*

What do the screens show for `Oc1c(C(c2cccs2)N2CCN(c3ccccc3)CC2)ccc2cccnc12` (stereo not given)?
tim10-1 inh: 56*; NALP1 inh: 4; tim23-1 inh: 59*; TIM10 inh: 1; NLRP3 yeast inh: 15; tim10-1 conf: 40*; tim23-1 confirm: 78*

What do the screens show for `O=[N+]([O-])c1ccc(Nc2c3ccccc3nc3ccccc23)cc1`?
tim10-1 inh: 63*; NALP1 inh: -8; PfHsp90 yeast 2: -11; tim23-1 inh: 73*; TIM10 inh: 49*; NLRP3 yeast inh: 19; tim10-1 conf: 54*; tim10 confirm: 50*; tim23-1 confirm: 68*

How did CC(C)CC1NC(=O)N(CC(=O)Nc2ccc(OCc3ccccc3)cc2)C1=O (stereo not given) do in these assays?
tim10-1 inh: -13; tim23-1 inh: -3; TIM10 inh: -12; NLRP3 yeast inh: 11

What do the screens show for `C/C(=N\N(c1ccccc1)c1ccccc1)c1ccc(N)cc1`?
tim10-1 inh: 17; PfHsp90 yeast 2: -1; tim23-1 inh: 29; TIM10 inh: 27; NLRP3 yeast inh: 10

How did NC(=O)CC[C@H](NC(=O)c1ccc(F)cc1)C(=O)N1CCN(Cc2ccc3c(c2)OCO3)CC1 do in these assays?
tim10-1 inh: -9; tim23-1 inh: -1; TIM10 inh: 4; NLRP3 yeast inh: 8

How did Cc1cccc(OCC(=O)O/N=C(\N)Cc2ccc(Cl)cc2)c1 do in these assays?
tim10-1 inh: 57*; PfHsp90 yeast 2: 32; tim23-1 inh: 75*; TIM10 inh: 72*; NLRP3 yeast inh: 27; tim10-1 conf: 40*; tim10 confirm: 84*; tim23-1 confirm: 70*

Results for CCOC(=O)C1NN=C(C(=O)c2ccccc2)C1c1ccccc1 (stereo not given) ?
tim10-1 inh: 16; NALP1 inh: 14; PfHsp90 yeast 2: -3; tim23-1 inh: 26; TIM10 inh: 18; NLRP3 yeast inh: 4

Results for CCc1ccccc1NC(=O)CSc1nnc(-c2cc(C)[nH]n2)n1N ?
tim10-1 inh: 19; NALP1 inh: 16; PfHsp90 yeast 2: -9; tim23-1 inh: 15; TIM10 inh: 6; NLRP3 yeast inh: -2

What do the screens show for `N/C(=N\OC(=O)c1cc(-c2ccccc2)nc2ccccc12)c1cccnc1`?
tim10-1 inh: 52*; NALP1 inh: 29; PfHsp90 yeast 2: -6; tim23-1 inh: 80*; TIM10 inh: 71*; NLRP3 yeast inh: -19; tim10-1 conf: 66*; tim10 confirm: 77*; tim23-1 confirm: 30
